Reference: PubChem BioAssay AID977607 (Broad Institute, 2014)
The whole screen tested about 1,500 compounds, of which about 460 (31%) were called active. Roughly 1% stayed inconclusive and do not appear here.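 The calls were made as follows: active = curve reaches 40% activation over neutral controls at an AC40 no higher than the top valid tested concentration; inconclusive = no clear call, values can overlap the other calls; inactive = signal moving opposite to the expected increase, and the rest.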 A selection follows. Potency and affinity values are given separately.

Assay: activators of glucose-dependent insulin secretion, dose response, cell-based, INS-1E, Gaussia luciferase, luminescence, cherry-pick, set 2 (AID 977607);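 also: 0% = median of the plate neutral control wells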
Conditions: INS-1E GLuc insulin secretion reporter, 2-3 h, stronger effect = higher value; at 35 µM, 100% = signal doubled over neutral wells unless noted

Max activation, inactive:
COC(=O)C1CCN(c2cc(Cl)nc(N)n2)CC1 30.9%
NC(=O)c1cc2cc(Cl)ccc2o/c1=N/NC(=O)c1cccs1 -12.9% [at 0.135 µM, 100% = signal doubled over neutral wells]
N#CCCN(Cc1ccccc1)C(=O)c1cccs1 -20.9% [at 11 µM, 100% = signal doubled over neutral wells]
CCOC(=O)c1cc(CC)sc1NC(=O)COC(=O)c1cnccn1 -18.2% [at 0.005 µM, 100% = signal doubled over neutral wells]
COc1cccc(CNC(=O)c2cccnc2Sc2ccccc2)c1 -18.8% [at 0.0016 µM, 100% = signal doubled over neutral wells]
CCOc1ncccc1C(=O)NCc1cccc(OC)c1 -19.1% [at 0.0016 µM, 100% = signal doubled over neutral wells]
CCOc1ccc(CCNC(=O)COC(=O)c2nccnc2N)cc1OCC 16.3% [at 0.42 µM, 100% = signal doubled over neutral wells]
C/C(Cl)=C\Cn1c(N2CCCC2)nc2c1c(=O)[nH]c(=O)n2C -16.5% [at 0.0016 µM, 100% = signal doubled over neutral wells]
COc1ccc(NC(=O)Cc2c(SC)c3ccccc3n2Cc2ccccc2)cc1 28.7% [at 1.2 µM, 100% = signal doubled over neutral wells]
CCCCC(=O)N(C)c1c(CC)nc2c(OCc3ccc(C(F)(F)F)cc3)cccn12 -15.2%
CCc1nc2c(OCc3ccccc3C(=O)OC)cccn2c1N(C)C(=O)c1ccncc1 -29.4%
C[C@H](CO)N1C[C@H](C)[C@@H](CN(C)C(=O)CC2CC2)Oc2cc(C#CC(C)(C)O)ccc2S1(=O)=O 36.4% [at 0.046 µM, 100% = signal doubled over neutral wells]
C[C@@H]1CN([C@@H](C)CO)C(=O)c2cccc(NC(=O)Nc3ccc(C(F)(F)F)cc3)c2O[C@H]1CN(C)Cc1ccc(Cl)c(Cl)c1 -26.5% [at 11 µM, 100% = signal doubled over neutral wells]
C[C@@H]1CN([C@H](C)CO)C(=O)c2cc(C#CCN(C)C)cnc2O[C@H]1CN(C)S(=O)(=O)c1cn(C)cn1 31.4% [at 0.015 µM, 100% = signal doubled over neutral wells]
C[C@H]1CN([C@@H](C)CO)C(=O)c2ccccc2-c2ccccc2CO[C@@H]1CN(C)Cc1cccc(C(F)(F)F)c1 -39% [at 11 µM, 100% = signal doubled over neutral wells]
COCC(=O)N(C)C[C@H]1Oc2cc(Br)ccc2S(=O)(=O)N([C@H](C)CO)C[C@H]1C -5.77% [at 0.046 µM, 100% = signal doubled over neutral wells]
C[C@H]1CN([C@@H](C)CO)C(=O)c2ccccc2-c2ccccc2CO[C@@H]1CN(C)Cc1ccc(Cl)c(Cl)c1 -38.4% [at 3.8 µM, 100% = signal doubled over neutral wells]
C[C@@H]1CN([C@H](C)CO)C(=O)c2cc(C#CCc3ccccc3)cnc2O[C@H]1CN(C)C(=O)C1CCC1 25.2% [at 0.015 µM, 100% = signal doubled over neutral wells]
C[C@@H]1CN([C@H](C)CO)S(=O)(=O)c2ccc(-c3ccc(C#N)cc3)cc2O[C@H]1CN(C)C 15.6% [at 0.046 µM, 100% = signal doubled over neutral wells]
